Active and inactive are the calls of the source. Unless noted, how the calls were made is not given here.
Tests used:
[1] = HepG2 liver cancer cell viability effects, profiling panel, resazurin fluorescence, 24 h, PK04 Diversity Set (AID 1172); conditions: higher = more signal
[2] = basal S. cerevisiae growth modulation, no modifier, primary screen, OD600, strain BY4716, 24 h, basal condition (AID 1173); conditions: OD600, 24 h, higher = more signal, called active from +8 up or from −8 down
[3] = MM1S myeloma cell viability, profiling panel, resazurin fluorescence, basal, 24 h, PK04 Diversity Set (AID 1174); conditions: higher = more signal, called active from +8 up or from −8 down;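 further: MM1S multiple myeloma cell line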
[4] = biological target: Dihydroorotate dehydrogenase (quinone), mitochondrial (Plasmodium falciparum (isolate 3D7)) (UniProt Q08210); assay: PfDHODH enzyme inhibitors, primary screen, biochemical, C-terminal His tag, absorbance 600 nm (AID 1175); conditions: DCIP absorbance 600 nm, higher = more signal, called active from +8 up or from −8 down;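 further: recombinant parasite enzyme with a five histidine tag at its C terminus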
[5] = P. aeruginosa biofilm formation inhibitors, primary screen, strain PAO1, LB-PBS medium, absorbance 600 nm (AID 1176); conditions: P. aeruginosa PAO1 growth/biofilm, A600, 12 h; higher = more signal
[6] = S. cerevisiae RM11-1a growth modifiers, primary screen, strain RM11-1a, OD600, basal, 24 h (AID 1177); conditions: OD600, 24 h, higher = more signal, called active from +8 up or from −8 down;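 further: cultures grown under basal conditions with no added stressor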
[7] = E. coli acrAB mutant growth effects, primary screen, E. coli filamentation inducers, strain DRC39, OD650, 24 h (AID 1178); conditions: higher = more signal, called active from +8 up or from −8 down;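 further: growth measured as culture turbidity by optical density at 650 nm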
[8] = E. coli acrAB mutant growth effects, primary screen, E. coli filamentation inducers, strain DRC39, OD650, 48 h (AID 1179);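 further: screen aims at cell division blockers that make cells filament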; conditions: E. coli DRC39 delta-acrAB growth, higher = more signal, called active from +8 up or from −8 down
[9] = RPMI8226 myeloma cell viability, profiling panel, resazurin fluorescence, basal, 24 h, PK04 Diversity Set (AID 1180); conditions: higher = more signal;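 further: RPMI8826 multiple myeloma cell line at 5000 cells per well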
[10] = biological target: E3 ubiquitin-protein ligase XIAP (Homo sapiens) (UniProt P98170); assay: XIAP binders, primary screen, biophysical, small-molecule microarray, fluorescence 635 nm (AID 1181); conditions: small-molecule microarray binding, higher = more signal;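 further: score merges 667 nm emission and signal to noise over triplicate slides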
[11] = test system: XIP peptide (Xip251-270) binding; assay: small-molecule binders of XIP peptide, primary screen, biochemical, small-molecule microarray, fluorescence 635/667 nm, 0.1 µg/mL protein (AID 1182); conditions: fluorescent protein binding, 635 nm, higher = more signal, called active from +8 up or from −8 down
XIP peptide (Xip251-270) = assay: small-molecule binders of XIP peptide, primary screen, biochemical, small-molecule microarray, fluorescence 635/667 nm, 0.5 µg/mL protein (AID 1183); conditions: small-molecule microarray binding, fluorescence 635 nm; higher = more signal
[12] = Plasmodium falciparum growth inhibition, primary screen, strain 3D7, DAPI fluorescence, 100 nL (AID 1184);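 further: parasites grown inside human red blood cells in medium with human serum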; conditions: P. falciparum 3D7 growth, 3 d, higher = more signal
[13] = biological target: Homeobox protein Hox-A13 (Mus musculus) (UniProt Q62424); assay: inhibitors of HoxA13-DNA binding, primary screen, biochemical, fluorescence polarization, labeled oligonucleotide (AID 1185); conditions: 15 min, higher = more signal, called active from +8 up or from −8 down
[14] = inhibitors of hydroxyurea-induced Chk1 phosphorylation, primary screen, imaging, HeLa, phospho-Chk1 antibody, percent positive cells (AID 1186); conditions: hydroxyurea-induced phospho-Chk1 immunofluorescence imaging, higher = more signal
[15] = inhibitors of hydroxyurea-induced Chk1 phosphorylation, primary screen, imaging, HeLa, phospho-Chk1 nuclear intensity (AID 1187); conditions: hydroxyurea-induced phospho-Chk1 immunofluorescence imaging, higher = more signal

Dihydroorotate dehydrogenase (quinone), mitochondrial (Plasmodium falciparum (isolate 3D7)), sequence (Q08210 whole entry, looked up): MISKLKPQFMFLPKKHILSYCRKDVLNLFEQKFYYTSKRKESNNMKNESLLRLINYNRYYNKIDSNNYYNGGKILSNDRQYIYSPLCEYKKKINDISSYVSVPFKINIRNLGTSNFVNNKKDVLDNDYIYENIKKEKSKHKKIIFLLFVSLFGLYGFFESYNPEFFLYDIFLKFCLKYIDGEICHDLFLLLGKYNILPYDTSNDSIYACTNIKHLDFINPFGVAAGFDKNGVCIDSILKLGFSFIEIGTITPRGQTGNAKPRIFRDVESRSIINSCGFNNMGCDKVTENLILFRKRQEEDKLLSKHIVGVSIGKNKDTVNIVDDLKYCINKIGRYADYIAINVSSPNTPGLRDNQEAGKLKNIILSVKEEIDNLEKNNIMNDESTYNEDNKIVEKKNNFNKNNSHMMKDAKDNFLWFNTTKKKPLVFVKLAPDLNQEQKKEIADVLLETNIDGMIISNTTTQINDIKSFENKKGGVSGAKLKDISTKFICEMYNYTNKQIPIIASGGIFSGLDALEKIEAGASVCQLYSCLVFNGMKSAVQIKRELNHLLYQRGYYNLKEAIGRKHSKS
Homeobox protein Hox-A13 (Mus musculus), sequence (Q62424 whole entry, looked up): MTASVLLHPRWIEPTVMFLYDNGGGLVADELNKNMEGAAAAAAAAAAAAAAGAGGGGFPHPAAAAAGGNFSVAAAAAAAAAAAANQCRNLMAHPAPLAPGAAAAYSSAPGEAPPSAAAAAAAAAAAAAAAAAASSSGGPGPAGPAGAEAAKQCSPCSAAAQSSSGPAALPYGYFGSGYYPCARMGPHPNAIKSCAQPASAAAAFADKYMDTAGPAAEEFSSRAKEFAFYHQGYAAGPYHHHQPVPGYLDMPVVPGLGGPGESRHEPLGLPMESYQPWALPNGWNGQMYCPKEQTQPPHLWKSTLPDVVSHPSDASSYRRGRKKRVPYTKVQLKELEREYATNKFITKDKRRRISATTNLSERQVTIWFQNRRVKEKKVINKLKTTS
E3 ubiquitin-protein ligase XIAP (Homo sapiens), sequence (P98170 whole entry, looked up): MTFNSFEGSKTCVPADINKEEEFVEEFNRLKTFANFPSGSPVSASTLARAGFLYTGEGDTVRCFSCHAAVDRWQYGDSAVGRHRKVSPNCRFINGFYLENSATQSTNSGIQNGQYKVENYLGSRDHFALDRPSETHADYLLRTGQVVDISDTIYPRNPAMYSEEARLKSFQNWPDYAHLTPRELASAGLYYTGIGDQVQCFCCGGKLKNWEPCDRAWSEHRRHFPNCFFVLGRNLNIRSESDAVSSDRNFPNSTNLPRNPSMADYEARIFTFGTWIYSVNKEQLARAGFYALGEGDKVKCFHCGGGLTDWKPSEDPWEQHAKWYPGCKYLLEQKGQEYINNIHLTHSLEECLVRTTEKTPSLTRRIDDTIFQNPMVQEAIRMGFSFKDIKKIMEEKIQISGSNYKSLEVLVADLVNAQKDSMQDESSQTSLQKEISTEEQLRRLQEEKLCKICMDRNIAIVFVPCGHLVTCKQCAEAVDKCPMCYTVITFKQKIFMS

CCN(CC)c1ccc(N2CC=CC34O[C@@H]5/C=C\CCC(C)OC(=O)C5[C@H]3C(=O)N(CCCCCCO)[C@@H]4C2=O)cc1 (stereo not given in full)
z-score [1]: -0.105 | z-score [2]: -0.0746 (inactive) | z-score [3]: 0.384 (inactive) | composite z-score [4]: -0.788 (inactive) | z-score [5]: -0.497 (inactive) | z-score [6]: 0.251 (inactive) | z-score [7]: 1.37 (inactive) | z-score [8]: 1.59 (inactive) | z-score [9]: 1.56 | composite z-score [10]: -0.0545 | composite z-score [11]: 0.76 (inactive) | composite z-score (XIP peptide (Xip251-270)): -0.0479 | z-score [12]: 0.816 | z-score [13]: -5.99 (inactive) | z-score [14]: -0.632 (inactive) | z-score [15]: -0.767 (inactive)

O=C1C2C=CC(C(O)C3CC=CCC3)N(n3cnnc3)C2C(=O)N1Cc1ccccc1 (stereo not given)
z-score [1]: -0.854 | z-score [2]: 0.0086 (inactive) | z-score [3]: -1.16 (inactive) | composite z-score [4]: -0.071 (inactive) | z-score [5]: 0.216 (inactive) | z-score [6]: -0.363 (inactive) | z-score [7]: -1.59 (inactive) | z-score [8]: -1.35 (inactive) | z-score [9]: -1.45 | composite z-score [10]: 0.38 | composite z-score [11]: 0.887 (inactive) | composite z-score (XIP peptide (Xip251-270)): -0.0517 | z-score [12]: 0.017 | z-score [13]: -3.36 (inactive) | z-score [14]: 0.518 (inactive) | z-score [15]: -0.603 (inactive)

CC1CC/C=C\[C@H]2OC34C=CCN(Cn5nnc6ccccc65)C(=O)[C@H]3N(CCCO)C(=O)[C@@H]4C2C(=O)O1 (stereo not given in full)
z-score [1]: -0.0236 | z-score [2]: 1.06 (inactive) | z-score [3]: 0.502 (inactive) | composite z-score [4]: 0.317 (inactive) | z-score [5]: -0.221 (inactive) | z-score [6]: 0.801 (inactive) | z-score [7]: 0.0706 (inactive) | z-score [8]: -0.0371 (inactive) | z-score [9]: 0.623 | composite z-score [10]: 0.244 | composite z-score [11]: 0.75 (inactive) | composite z-score (XIP peptide (Xip251-270)): 0.13 | z-score [12]: -0.0633 | z-score [13]: -5.65 (inactive) | z-score [14]: -0.86 (inactive) | z-score [15]: -0.909 (inactive)

O=C1O[C@H](c2ccccc2)[C@H](c2ccccc2)N2[C@H]1[C@@H](C(=O)NC[C@H](O)c1ccccc1)[C@]1(C(=O)Nc3ccc(C#CC4(O)CCCCCC4)cc31)[C@H]2c1ccccc1OCCO
z-score [1]: -2.48 | z-score [2]: 1.6 (inactive) | z-score [3]: -7.19 (inactive) | composite z-score [4]: -0.147 (inactive) | z-score [5]: 2.83 (inactive) | z-score [6]: 3.43 (inactive) | z-score [7]: 0.408 (inactive) | z-score [8]: 0.283 (inactive) | z-score [9]: -6.96 | composite z-score [10]: 0.165 | composite z-score [11]: -0.34 (inactive) | composite z-score (XIP peptide (Xip251-270)): 0.814 | z-score [12]: -2.04 | z-score [13]: -2.77 (inactive) | z-score [14]: -0.0899 (inactive) | z-score [15]: -0.0113 (inactive)

COc1ccc(C#Cc2ccc3c(c2)[C@]2(C(=O)N3)[C@H](C(=O)N3CCN(c4ncccn4)CC3)[C@H]3C(=O)O[C@H](c4ccccc4)[C@H](c4ccccc4)N3[C@@H]2c2ccc(O)cc2)cc1
z-score [1]: -0.795 | z-score [2]: 0.21 (inactive) | z-score [3]: 0.0492 (inactive) | composite z-score [4]: -3.34 (inactive) | z-score [5]: 0.999 (inactive) | z-score [6]: 0.881 (inactive) | z-score [7]: -0.423 (inactive) | z-score [8]: 0.182 (inactive) | z-score [9]: 0.225 | composite z-score [10]: -0.0149 | composite z-score [11]: -0.219 (inactive) | composite z-score (XIP peptide (Xip251-270)): 0.734 | z-score [12]: -1.08 | z-score [13]: -0.983 (inactive) | z-score [14]: -0.247 (inactive) | z-score [15]: -0.298 (inactive)

O=C(NCCN1CCOCC1)[C@@H]1c2ccccc2C(=O)N(Cc2cc(F)cc(C(F)(F)F)c2)[C@H]1c1ccc(CO)cc1
z-score [1]: -0.375 | z-score [2]: -0.191 (inactive) | z-score [3]: 0.362 (inactive) | composite z-score [4]: -0.517 (inactive) | z-score [5]: -0.0807 (inactive) | z-score [6]: -0.64 (inactive) | z-score [7]: 0.552 (inactive) | z-score [8]: -0.232 (inactive) | z-score [9]: 0.419 | composite z-score [10]: 0.0451 | composite z-score [11]: 0.376 (inactive) | composite z-score (XIP peptide (Xip251-270)): 0.372 | z-score [12]: 0.0111 | z-score [13]: -4.42 (inactive) | z-score [14]: -0.189 (inactive) | z-score [15]: -0.151 (inactive)

CCOC1=C2C(c3ccc(C)cc3)N(S(=O)(=O)c3ccc(C)cc3)CC2n2c(=O)n(-c3ccccc3)c(=O)n2C1 (stereo not given)
z-score [1]: -0.994 | z-score [2]: 1.21 (inactive) | z-score [3]: -0.932 (inactive) | composite z-score [4]: -2.05 (inactive) | z-score [5]: -0.172 (inactive) | z-score [6]: 0.135 (inactive) | z-score [7]: -0.15 (inactive) | z-score [8]: 0.717 (inactive) | z-score [9]: -0.774 | composite z-score [10]: 0.199 | composite z-score [11]: 0.346 (inactive) | composite z-score (XIP peptide (Xip251-270)): 0.846 | z-score [12]: -0.102 | z-score [13]: -0.865 (inactive) | z-score [14]: -0.562 (inactive) | z-score [15]: 0.0267 (inactive)

COCCOC(=O)N1C(=O)[C@@]2(c3cc(C#CCC(C(=O)OC)C(=O)OC)ccc31)[C@H](c1ccc(OCCO)cc1)N1[C@H](c3ccccc3)[C@H](c3ccccc3)OC(=O)[C@H]1[C@@H]2C(=O)NC[C@H](O)c1ccccc1
z-score [1]: 0.11 | z-score [2]: 2.19 (inactive) | z-score [3]: 0.241 (inactive) | composite z-score [4]: 0.0044 (inactive) | z-score [5]: 2.7 (inactive) | z-score [6]: 3.3 (inactive) | z-score [7]: 0.732 (inactive) | z-score [8]: 0.855 (inactive) | z-score [9]: -0.957 | composite z-score [10]: 0.19 | composite z-score [11]: 0.234 (inactive) | composite z-score (XIP peptide (Xip251-270)): 0.851 | z-score [12]: -2.16 | z-score [13]: 0.738 (inactive) | z-score [14]: -0.411 (inactive) | z-score [15]: -0.397 (inactive)

CCCC[C@H]1C[C@@H]1[C@@H]1N(P(=O)(c2ccccc2)c2ccccc2)[C@](CO)(c2ccccc2)CC12CC2
z-score [1]: -0.544 | z-score [2]: 0.402 (inactive) | z-score [3]: -1.93 (inactive) | composite z-score [4]: -0.152 (inactive) | z-score [5]: 0.411 (inactive) | z-score [6]: 1.14 (inactive) | z-score [7]: 0.0779 (inactive) | z-score [8]: -0.872 (inactive) | z-score [9]: -6.02 | composite z-score [10]: 0.247 | composite z-score [11]: -0.131 (inactive) | composite z-score (XIP peptide (Xip251-270)): 0.518 | z-score [12]: 0.791 | z-score [13]: -2.7 (inactive) | z-score [14]: 0.335 (inactive) | z-score [15]: 0.514 (inactive)

CC1(C)C(=O)C(c2ccccc2)=C2CN3C(=O)N(CCc4ccccc4)C(=O)C3(Cc3ccccc3)C=C21 (stereo not given)
z-score [1]: -0.752 | z-score [2]: 1.4 (inactive) | z-score [3]: -1.22 (inactive) | composite z-score [4]: 0.362 (inactive) | z-score [5]: 0.784 (inactive) | z-score [6]: 2.07 (inactive) | z-score [7]: 0.0474 (inactive) | z-score [8]: 0.222 (inactive) | z-score [9]: -0.562 | composite z-score [10]: 0.237 | composite z-score [11]: 1.7 (inactive) | composite z-score (XIP peptide (Xip251-270)): -0.119 | z-score [12]: -1.34 | z-score [13]: -0.335 (inactive) | z-score [14]: -0.0628 (inactive) | z-score [15]: 0.121 (inactive)
